Assay results: the supplement of paper PMC12632987
Over roughly 2,300 sequences, “median log2 fold change of GCK-ALFA target abundance (FLAG IP / Myc IP barcode read proportion)” has its median near 0.095; the lowest 2% begin near -0.47. Many of the other results were omitted from the sample, so the lowest values are more common in it than they were.

B1: LC3A_45_1977 (protein)
chain: MAEATLDVLVPRELAEAALEALKRGAERLLEERGPGVEVDLEALEESYRATRDEEEVLLTVRIRAPTRQEALDLADELVEELERELGRPVAAAISVEELP
B2: LC3A_59_2019 (protein)
chain: MEEIEEYREKLREAIDNIDEFVEIVREGLEKFKDDKEKVEALLEEVMEVIVEELGADPEEAEKVLKRMKEIFKTEKDKEKAIELVVDEIRDLLLLTPIEE
B3: LC3A_3_1859 (protein)
chain: MEEIKKEIIELLKSLGRSEEVIEAAERLANLLIERGYKEALETLLEELKKLKDVSDEILLAMFEDLIEALETEDLSEEELIERIEEEARIALNDQEIEEL
B4: LC3A_17_549 (protein)
chain: MEEIKKELEKLLKELEALVKELEKYDPEAAKKLKKKLKEAKKLLEEGKLKEAAETLAEAARELANKLDELEPKHGNEASVLAMEASGLELEAIGLLLKLE
B5: LC3A_3_1857 (protein)
chain: MEEIKKEILELLKKLGRSEETIKAAEELADALIKRGYKKALEKLLEELKKLKNASDELLLDMFKELLAALENEKLNEEELIKKIEEEAKIVKNEQEIIEL
B6: LC3A_147_450 (protein)
chain: VLYEITVDILFKNDPELAEEVEEEIKEIAEKYGGEVEVEREVEQETPTTTLYFVRVTIKFEDEEKALEAEQEISELLDETAKKHPEKFVGAMISIEKIEE
B7: LC3A_28_755 (protein)
chain: ADIEGTIKEAIERAKKAKEEGKEEVIEITVPAGATQADIDKVIEGMEEIAEINKDMKRTTILVNVEAGVAQENLDKLIDAGEEIEEKYPNVTVIFALDEE
B8: LC3A_28_1202 (protein)
chain: SATKAAADAALAEAKALLAAGEEGVVELVVEGKITEEETQYVIDKLEEIAELAAKSGKISIVLDISGEVPEEHQQKLIDKADELEKKYPNVNIIVALEER
B9: LC3A_3_1805 (protein)
chain: ADERIEALLEELRAAGASEETIAAAREVLTLLRERGYLEALETLIEGLRELLDAPDELRLDLLEDVLEYLETNDASEEEVTEFIKEEIRLARSESEIEEL
B10: LC3A_28_1235 (protein)
chain: NAVEKQIEAAKAEVEAAVAAGEEALVELTVTKETTEEDVEKIIKAMEEIAALAATLPALTIIIDVERGVKQEHIDKLADAADAIEAKYPNVTVIIALEEE
B11: LC3A_17_590 (protein)
chain: SEEIREELEELLKELKELIKEAKKLGIPEAKEVEKLLKEAEKALKEGKLREAAELLREAADLLADALEEIEEELGSKASVLEMEANGLALRAEGILLKLE
B12: LC3A_17_592 (protein)
chain: SEEIKKEIEELLKELKKLIKKMKELGIPEAKEIEKLLKEAEKALKEGDLKKAAELLAKAADLAADALEEKEEELGSEASVLEMEANGLELRAIGILLKLD
B13: LC3A_28_956 (protein)
chain: SALEEALKKAIEEAKKAAEKGEPAVITIKVPGDADEEDIEKVIEALREIAEILKDVKGAAIIVDVDGKVKQEHIDKIAEEAERIEKEYPNVTVIIALDEE
B14: LC3A_3_1793 (protein)
chain: AQARIDALLAELRAAGKSDETLAAVRAAATALADRGYEEALATFIEELRELIDAPDEILLDLAEEVLRLIEEEDLDEEELTERIKELAELARNEAEIIEL
B15: LC3A_free_8_2441 (protein)
chain: SNQELVDAALKLLDELEEEIEKKAKELGLDETDIGLLLLEVGSAISEVISLSDASPEEILKATKEDLEEIIKLAEEINKELAKIVKEKAEKILKELEKLL
B16: LC3A_28_693 (protein)
chain: SAIDKQIAAARAEADAAIAAGEEATLTITVTADTTQADVDRIMAAIEEIAARMAASAKLNIIIDVEAGVPQEHLDRLADFGDALAARYPNVNIIIALDED
B17: LC3A_free_39_2217 (protein)
chain: SMEEIEKLIKEIAEEGGIDYEYVKKKIEEIKEVAGLSDEQILELVKAILEAVKAGADAKEILERILKLAKELKEEGKSPEEIAKELLEEIEDFRNLIPLD
B18: LC3A_free_39_2214 (protein)
chain: SEEELEELIKEVAKESGLDYEYIKKKIEEIKEIAGLSLEQMKELVKAILEAVKAGADAEEILKRILALAKELKAAGKSPEEIAEALIEEAEDFRNLIPLD
B19: LC3A_free_39_2288 (protein)
chain: SMEELEKAVKRLAELLDKIEGVTEEEKQTILEAAKKSLETAKAILEALETIEKDGGDVAEAAKRIAAKIKELEAAGKSLEEMTEEIIALTKDLVNLIPID
B20: LC3A_3_1447 (protein)
chain: AEELREEALELLRERGASPETIAAAEELFDALIEKGYLEAMELVLEFLKEVKDASDEFLLETFKDLLELVLTSDDSPEEMKKKIEEELSAFRSELEIEEL
B21: LC3A_3_1891 (protein)
chain: LEERIERTEELLREKGASEETIELFRKVMELLKARGYEEALKTLIEEVEELADLPDEILLDFLEEVLEVLETEDLSEEELIKKIKELARLARNEGEIIEL
B22: LC3A_3_1892 (protein)
chain: LEERVEETVERLKEAGASEETIELFLEAAELLLERGYYEALETLIDEVEELIDLPDEILLDFLEEVLEVLETEDLSEEELIERIKELARLAKNEGEIEEL
B23: LC3A_3_1875 (protein)
chain: MDEKIEETIELLKEAGASEETIEKFEEVAELLKERGYEEALETLIEEVKKLAGTSDEILLDFLEEVLEVLKTKDLSEEELIEEIKRIARLALNEAEIIEL
B24: LC3A_28_685 (protein)
chain: SKTEEDLKKALEEAEEALKKGEPTVVRINVYGDVTEEELEKVLKALEEIAKILNKIPGSAIIVDIDADVDEEFEDKIIDKAEELEKKYPNVTIIIALEER
B25: LC3A_28_1013 (protein)
chain: MSIVEETKKKIEEALKEAEKGEDAYLEVEITSEATQEEVEEVLELIEKAAKEVSKLPNVKLYVVIYDDSNQENHQLIVDAADRIEEKYPNVHVIVAYDDE
B26: LC3A_45_1937 (protein)
chain: MYLATIDLIVPRELAEEALALAEEIARELEEENDGKVEVDLETLRESYEATRDEEDVLLVVKIYAETEELALDVADRLVDRLRAALGPRVAAIISVEEVP
B27: LC3A_free_46_2420 (protein)
chain: MTLDIDIDVLAKTEETAKAVAKELTKTLEDTAKELGVKVEIKVEIEKLEDGTYYVHIDATFTGVTEEQAQQIEDKVIDKVEELEKKYPEILGSIISSELE
B28: LC3A_free_26_2152 (protein)
chain: DIFIDLVELDKAIELLEKALKLLEEDKNASEELKKLVKEALKKAEEMTLESLEEAKKLVEEALKLLEKDKSLSEEKKKELKKLLEEALKLLEKNIEIAKS
B29: LC3A_28_1030 (protein)
chain: AALKAAAAAALAEARAQFEAGEEAVVTLDVGDVPTAEAKAVVTAFLAELRALSAEYGGRKVSVVINYDGDQATLDAIIDAAEAAEAEDPNLTVIIAYADN

biological target: MAP1LC3A, Q9H492; assay: median log2 fold change of GCK-ALFA target abundance (FLAG IP / Myc IP barcode read proportion) (log2 ratio); each designed protein is fused to an ALFA-tag nanobody in HEK293 cells to bring the named protein to FLAG-tagged glucokinase (GCK); Myc marks an untargeted standard; higher = target protein stabilised (more abundant); conditions: target protein: 3xFLAG-MCP-GCK-ALFA reporter; HEK293 landing pad (RPLP)
Procedure: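 LABEL-seq trans screen in HEK293 landing-pad cells. Each de novo designed 100-aa effector handle, binding the indicated effector (E3 ligase, DUB or autophagy protein), is fused to a constant NbALFA target handle and induced with 2 ug/mL doxycycline. A FLAG-MCP-GCK-ALFA target and a Myc-MCP standard reporter were transfected, and after 48 h circRNA barcodes were recovered by anti-FLAG and anti-Myc IP and sequenced. The value is the median across barcodes (at least 3 per design) of log2(FLAG/Myc read-proportion ratio), with the two transfection replicates pooled. Negative values mean degradation and positive values mean stabilisation of the target.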

Point of comparison: B3, “median log2 fold change” value 0.169. Against it:
- B1 — within 0.2 log units, 0.107
- B2 — lower, -0.514
- B4 — within 0.2 log units, 0.207
- B5 — within 0.2 log units, 0.117
- B6 — lower, -0.716
- B7 — lower, -0.196
- B8 — lower, -0.206
- B9 — within 0.2 log units, -0.0069
- B10 — within 0.2 log units, 0.0727
- B11 — within 0.2 log units, 0.0276
- B12 — lower, -0.636
- B13 — lower, -0.0851
- B14 — within 0.2 log units, 0.139
- B15 — within 0.2 log units, 0.0457
- B16 — within 0.2 log units, 0.211
- B17 — within 0.2 log units, -0.012
- B18 — lower, -0.832
- B19 — within 0.2 log units, 0.326
- B20 — within 0.2 log units, 0.173
- B21 — lower, -0.0314
- B22 — lower, -0.691
- B23 — within 0.2 log units, 0.289
- B24 — lower, -0.264
- B25 — lower, -0.261
- B26 — lower, -0.359
- B27 — lower, -0.177
- B28 — within 0.2 log units, 0.192
- B29 — lower, -0.268
